In PubChem BioAssay (Tox21):
Values joined by “and” are separate entries in the source; they are usually repeats but may differ in a detail not shown here. Equal values may be shown once. Results filed as inconclusive are left out. Entries that show only a call come without a potency. Some structures have more than one record in an assay (separate samples or runs), and their calls can disagree. Active and inactive are the calls of the source. Unless noted, calls follow the shape of the dose curve; as a rule, active = well fitted curve in the direction sought with a large enough effect in the repeat runs; inconclusive = weak or mixed curves; inactive = no such curve, though single readings can be large; an effect the other way counts as inactive or inconclusive.

Assays:
[1] = biological target: Retinoic acid receptor RXR-alpha (Homo sapiens) (UniProt P19793); assay: qHTS assay to identify small molecule agonists of the RXR signaling pathway (AID 1159527; calls by dose curve; also: nearly all actives have a fitted effect of over 35% in size; also: potency is read from the fitted curve at half-maximal effect)
How it was run: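 Reporter activation is measured as beta-lactamase activity via FRET substrate cleavage (emission 460/530 nm) in HEK 293T cells expressing an RXR-alpha-driven bla construct, following 16 hr compound exposure at 37 C.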

[2] = qHTS assay to identify small molecule agonists of the RXR signaling pathway - cell viability counter screen (AID 1159529); also: series mostly up to about 77 µM; nearly all actives have a fitted effect of over 50% in size
How it was run: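 Tox21 10K compounds were tested for cytotoxicity against GeneBLAzer RXR-alpha HEK 293T cells grown in 2% charcoal-stripped FBS. Exposure lasted 16 hr at 37 C, 5% CO2; viability read by CellTiter-Glo luminescence.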

[3] = qHTS assay to identify small molecule antagonists of the retinoic acid receptor (RAR) signaling pathway (AID 1159552; also: nearly all actives have a fitted effect of over 50% in size; also: potency is read from the fitted curve at half-maximal effect)
How it was run: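 Overnight-plated C3RL4 reporter cells get compound, then retinol to 1 uM final; plates sit 6 hr at 37 C, 5% CO2. A luciferase reagent is added and light output recorded after 30 min at room temperature.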

[4] = qHTS assay to identify small molecule agonists of the retinoic acid receptor (RAR) signaling pathway (AID 1159553); also: potency is read from the fitted curve at half-maximal effect
How it was run: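 Activation of retinol signaling was monitored via a RARE luciferase reporter in C3RL4 cells. After 6 hr compound treatment at 37 C, detection reagent was added for 30 min at room temperature before luminescence reading.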

[5] = qHTS assay to identify small molecule antagonists of the estrogen related receptor (ERR) signaling pathway from Tox21 library - cell viability counter screen (AID 1224834); also: nearly all actives have a fitted effect of over 30% in size; also: potency is read from the fitted curve at half-maximal effect
How it was run: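 CellTiter-Fluor fluorescence measured; ERR cells; 17.5 h compound incubation at 37 C; 30 min reagent step.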

[6] = biological target: Luciferin 4-monooxygenase (Photinus pyralis) (UniProt P08659); assay: qHTS assay to identify small molecule inhibitors of firefly luciferase (AID 1224835); also: nearly all actives have a fitted effect of over 25% in size; also: potency is read from the fitted curve at half-maximal effect
How it was run: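 Biochemical qHTS: compounds run as interplate titrations against purified firefly enzyme, with D-luciferin and ATP each at its KM concentration. Light output recorded by CCD imaging.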

[7] = qHTS assay to identify small molecule agonists of the constitutive androstane receptor (CAR) signaling pathway - cell viability counter screen (AID 1224836); also: series mostly up to about 92 µM; nearly all actives have a fitted effect of over 45% in size
How it was run: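 Fluorescence from CellTiter-Fluor indicates live cells after 23 h exposure. The human hepatoma line expresses hCAR and a CYP2B6-2.2kb reporter. Incubation medium contains 0.75 uM PK11195 (final).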

[8] = qHTS assay to identify small molecule antagonists of the constitutive androstane receptor (CAR) signaling pathway - cell viability counter screen (AID 1224837); also: series mostly up to about 92 µM; nearly all actives have a fitted effect of over 45% in size
How it was run: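 Using CellTiter-Fluor, viability is scored in HepG2 cells stably carrying hCAR and a 2.2kb CYP2B6 reporter after 23 hr compound exposure across 15 concentrations, with CITCO present at 50 nM.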

[9] = biological target: Nuclear receptor subfamily 1 group I member 3 (Homo sapiens) (UniProt Q14994); assay: qHTS assay to identify small molecule antagonists of the constitutive androstane receptor (CAR) signaling pathway (AID 1224838);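 also: HepG2 cells stably expressing hCAR with CYP2B6 luciferase reporter stimulated by CITCO; nearly all actives have a fitted effect of over 40% in size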; also: potency is read from the fitted curve at half-maximal effect
How it was run: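 Reporter luminescence was quantified after 24 h exposure of hCAR/CYP2B6-2.2kb double-stable HepG2 cells to compounds at 15 concentrations in the presence of 50 nM CITCO final.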

[10] = biological target: Nuclear receptor subfamily 1 group I member 3 (Homo sapiens) (UniProt Q14994); assay: qHTS assay to identify small molecule agonists of the constitutive androstane receptor (CAR) signaling pathway (AID 1224839); also: nearly all actives have a fitted effect of over 15% in size; also: potency is read from the fitted curve at half-maximal effect
How it was run: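 Stable hCAR/CYP2B6-2.2kb HepG2 line in DMEM with 10% FBS; compounds (15 concentrations) and 0.75 uM PK11195 final, 24 h at 37 C/5% CO2, then ONE-Glo luminescence after 30 min.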

[11] = qHTS assay to identify small molecule antagonists of the estrogen related receptor signaling pathway with the pleiotropic PPARgamma coactivator (PGC) from Tox21 10K library - cell viability counter screen (AID 1224840; active = well fitted cell-killing curve with a large enough effect in the repeat runs, not every such curve was filed as active; also: nearly all actives have a fitted effect of over 40% in size; also: potency is read from the fitted curve at half-maximal effect)
How it was run: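 Here the PGC/ERR cells serve as a cytotoxicity control: they are exposed to compounds for 17.5 hours at 37 C, and live-cell signal is quantified using CellTiter-Fluor fluorescence.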

[12] = qHTS assay to identify small molecule antagonists of the estrogen related receptor signaling pathway with the pleiotropic PPARgamma coactivator (PGC) from Tox21 10K library (AID 1224841; call rule not given here; also: series mostly up to about 92 µM; actives are mostly falling curves and most rising ones were filed inactive; nearly all actives have a fitted effect of over 50% in size)
How it was run: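 Each well held 2,000 PGC/ERR cells, pre-incubated six hours (37 C, 5% CO2). Test substances in DMSO were added by pin tool and left for 18 h at 37 C before luciferase detection by One-Glo.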

[13] = qHTS assay to identify small molecule agonists of the estrogen related receptor signaling pathway with the pleiotropic PPARgamma coactivator (PGC) from Tox21 10K library (AID 1224842); also: nearly all actives have a fitted effect of over 15% in size; also: potency is read from the fitted curve at half-maximal effect
How it was run: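 PGC/ERR reporter cell line, 2,000 cells per well, incubated 6 h at 37 C before 23 nL compound in DMSO was added. After 18 h at 37 C, One-Glo luminescence read following 30 min at room temperature.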

Sequence of Retinoic acid receptor RXR-alpha (Homo sapiens) (P19793 whole entry, looked up): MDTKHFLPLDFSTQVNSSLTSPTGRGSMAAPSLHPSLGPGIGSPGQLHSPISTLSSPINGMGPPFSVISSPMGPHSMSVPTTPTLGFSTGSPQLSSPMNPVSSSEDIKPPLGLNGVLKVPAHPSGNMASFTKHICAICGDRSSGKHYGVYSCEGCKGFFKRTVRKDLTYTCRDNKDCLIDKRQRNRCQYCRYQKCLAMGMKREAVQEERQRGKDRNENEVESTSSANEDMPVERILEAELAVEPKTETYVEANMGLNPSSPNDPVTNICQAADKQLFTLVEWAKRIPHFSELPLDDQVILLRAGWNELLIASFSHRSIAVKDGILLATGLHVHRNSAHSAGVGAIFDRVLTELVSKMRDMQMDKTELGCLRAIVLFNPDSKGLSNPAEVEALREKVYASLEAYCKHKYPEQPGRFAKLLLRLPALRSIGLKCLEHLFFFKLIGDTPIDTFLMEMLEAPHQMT
Sequence of Nuclear receptor subfamily 1 group I member 3 (Homo sapiens) (Q14994 whole entry, looked up): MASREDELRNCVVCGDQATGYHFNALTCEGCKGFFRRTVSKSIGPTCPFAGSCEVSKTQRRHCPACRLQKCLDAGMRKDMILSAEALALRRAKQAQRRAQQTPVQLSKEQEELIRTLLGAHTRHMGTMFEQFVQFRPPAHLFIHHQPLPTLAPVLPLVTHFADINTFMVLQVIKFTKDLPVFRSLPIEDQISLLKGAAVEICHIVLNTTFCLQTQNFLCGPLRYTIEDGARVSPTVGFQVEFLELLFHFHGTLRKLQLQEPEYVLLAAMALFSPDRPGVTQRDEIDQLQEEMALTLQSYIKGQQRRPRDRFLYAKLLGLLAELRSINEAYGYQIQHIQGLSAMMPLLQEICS
Sequence of Luciferin 4-monooxygenase (Photinus pyralis) (P08659 whole entry, looked up): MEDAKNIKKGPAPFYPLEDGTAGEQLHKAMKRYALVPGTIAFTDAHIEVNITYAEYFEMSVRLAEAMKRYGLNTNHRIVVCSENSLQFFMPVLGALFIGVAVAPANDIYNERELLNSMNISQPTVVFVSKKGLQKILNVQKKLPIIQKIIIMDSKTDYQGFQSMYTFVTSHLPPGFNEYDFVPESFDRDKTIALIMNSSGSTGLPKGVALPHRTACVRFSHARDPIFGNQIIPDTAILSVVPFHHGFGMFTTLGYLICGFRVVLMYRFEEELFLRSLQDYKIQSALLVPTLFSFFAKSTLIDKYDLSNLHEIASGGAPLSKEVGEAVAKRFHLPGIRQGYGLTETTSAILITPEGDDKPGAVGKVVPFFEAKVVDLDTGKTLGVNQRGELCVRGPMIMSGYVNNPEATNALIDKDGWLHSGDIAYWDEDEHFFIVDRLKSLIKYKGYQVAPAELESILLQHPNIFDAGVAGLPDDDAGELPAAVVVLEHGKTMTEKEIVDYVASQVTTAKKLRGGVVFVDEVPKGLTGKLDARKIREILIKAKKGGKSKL

| SMILES | Potency [1] | outcome [2] | Potency [3] | Potency [4] | Potency [5] | Potency [6] | Potency [7] | Potency [8] | Potency [9] | Potency [10] | Potency [11] | Potency [12] | Potency [13] |
| --- | --- | --- | --- | --- | --- | --- | --- | --- | --- | --- | --- | --- | --- |
| CSc1nnc(C(C)(C)C)c(=O)n1N | inactive | inactive | inactive | inactive | inactive | inactive | inactive | inactive | inactive | inactive | inactive |  |  |
| CN(C)C(=O)C(c1ccccc1)c1ccccc1 | inactive | inactive | inactive | inactive | inactive | inactive | inactive | inactive | inactive | 26.9 µM (active) and 12.2 µM (active) | inactive |  |  |
| Cc1cccc(N)c1C | 11.4 µM (active) and inactive | inactive | inactive | inactive | inactive | inactive | inactive | inactive | inactive | inactive and 61.1 µM (active) | inactive |  |  |
| O=[N+]([O-])c1cc([As](=O)(O)O)ccc1O | inactive | inactive | inactive | inactive | 60.7 µM (active) | inactive | inactive | inactive |  |  | inactive | inactive | inactive |
| OC[C@@H](O)[C@H]1O[C@@H]2O[C@H](C(Cl)(Cl)Cl)O[C@@H]2[C@H]1O | inactive | inactive | inactive | inactive | inactive | inactive | inactive | inactive | inactive | inactive | inactive | inactive | inactive |
| Sc1ccccc1 |  | inactive |  |  | inactive | inactive | inactive | inactive | 62 µM (active) and inactive | inactive | inactive |  |  |
| Oc1ccc(Cl)cc1 | inactive | inactive | inactive | inactive | inactive |  | inactive | inactive | inactive | inactive | inactive |  |  |
| Cc1ccc(N)cc1 | inactive and 19.5 µM (active) | inactive | inactive | 61.5 µM (active) and inactive | inactive | inactive | inactive | inactive | inactive | 2.45 µM (active) | inactive | inactive | inactive |
| COC(C)(C)CCCC(C)C/C=C/C(C)=C/C(=O)OC(C)C (configuration not stated) | inactive | inactive | inactive | inactive | inactive | inactive | inactive | inactive | inactive | inactive | inactive | inactive | inactive |
| C=CC#N | inactive | inactive | inactive | inactive | inactive | inactive | inactive | inactive | inactive | inactive | inactive | inactive | inactive |
| O=[N+]([O-])c1ccc(Cl)cc1 | inactive | inactive |  |  | inactive | inactive | inactive | inactive |  |  | inactive |  |  |
| CC(=O)/C=C/c1ccccc1 | inactive | inactive |  |  | inactive | inactive | inactive | inactive | inactive | inactive | inactive |  |  |
| OCCCCO | inactive | inactive | inactive | inactive | inactive |  | inactive | inactive | inactive | inactive | inactive | inactive | inactive |
| CCCOC(=O)c1ccccc1C(=O)OCCC | inactive | inactive |  |  | inactive | inactive | inactive | inactive |  |  | inactive |  |  |
| C=CC(=O)OCC(CC)CCCC (configuration not stated) | inactive | inactive | inactive | inactive | inactive |  | inactive | inactive | inactive | inactive | inactive | inactive | inactive |
| COc1cc(-c2ccc(N)c(OC)c2)ccc1N | inactive | inactive | inactive and 58.3 µM (active) | inactive | 52 µM (active) | 31.8 µM (active) and inactive | inactive | inactive | inactive | 54.7 µM (active) and 58.3 µM (active) | inactive and 29.2 µM (active) | inactive | inactive |
| Nc1nc(N)nc(NC2CC2)n1 | inactive | inactive | inactive | inactive | inactive | inactive | inactive | inactive |  |  | inactive | inactive | inactive |
| O=C(O)C(Br)Br | inactive | inactive |  |  | inactive | inactive | inactive | inactive | inactive | inactive | inactive |  |  |
| COC(=O)Nc1cccc(OC(=O)Nc2cccc(C)c2)c1 | inactive | inactive | inactive | 8.63 µM (active) and 19.3 µM (active) | inactive | 6.33 µM (active) and 12.6 µM (active) | inactive | inactive | inactive | 30.6 µM (active) and 4.86 µM (active) | inactive | inactive | 13.7 µM (active) |
| CCNc1nc(Cl)nc(NC(C)C)n1 | inactive | inactive |  |  | inactive | inactive | inactive | inactive |  |  | inactive | inactive | inactive |
| CCOP(=S)(OCC)Oc1ccc([N+](=O)[O-])cc1 | inactive | inactive | inactive | inactive | inactive | inactive | inactive | inactive | inactive |  | inactive |  |  |
| COc1nc(NC(C)C)nc(NC(C)C)n1 | inactive | inactive | inactive | inactive | inactive | inactive | inactive | inactive | inactive | inactive | inactive | inactive | inactive |
| O=[N+]([O-])c1ccc(Cl)c(Cl)c1 | inactive | inactive | inactive | inactive | inactive | inactive | inactive | inactive | inactive | inactive | inactive | inactive | inactive |
